Whole data set: some 8,300 sequences, median “log2 fold change of degron read counts, EGFP-low vs EGFP+ sorted cells (limma voom), compound-induced degradation” near -1.1, cut for the highest 2% near 3.2. For the sample, the highest values were picked, then their nearest neighbours and some sequences at random.
T1: CRBN, Q96SW2
T1 chain: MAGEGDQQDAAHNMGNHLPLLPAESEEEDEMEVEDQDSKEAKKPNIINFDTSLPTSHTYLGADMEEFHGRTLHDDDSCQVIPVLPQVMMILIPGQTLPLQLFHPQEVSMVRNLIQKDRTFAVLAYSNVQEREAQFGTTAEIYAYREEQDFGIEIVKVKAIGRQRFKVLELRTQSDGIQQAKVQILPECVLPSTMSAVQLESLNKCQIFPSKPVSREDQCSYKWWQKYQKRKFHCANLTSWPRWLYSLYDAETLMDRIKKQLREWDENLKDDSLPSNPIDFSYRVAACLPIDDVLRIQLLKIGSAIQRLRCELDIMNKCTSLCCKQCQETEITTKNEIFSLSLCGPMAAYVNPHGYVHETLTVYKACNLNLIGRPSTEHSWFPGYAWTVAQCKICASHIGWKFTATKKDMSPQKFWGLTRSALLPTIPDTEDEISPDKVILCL


Biological target: T1, CRBN, Q96SW2
Assay: log2 fold change of degron read counts, EGFP-low vs EGFP+ sorted cells (limma voom), compound-induced degradation; higher = more compound-induced degradation of the degron-EGFP fusion; degrons are variants of IKZF1/3 zinc finger 2; compound dose not given here
Conditions: Jurkat, 18 h
[1] = compound: compound 19 (5-tert-butyl-thalidomide)
[2] = compound: compound 22 (5-morpholino-thalidomide)
[3] = compound: compound 33 (diphenyl IMiD analogue)
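Further: pooled lentiviral library of zinc finger degron-EGFP fusions in mCherry-positive Jurkat cells, FACS-sorted after compound exposure, with degron abundance counted by next-generation sequencing.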

| Sequence | log2 fold change of degron read counts [1] | log2 fold change of degron read counts [2] | log2 fold change of degron read counts [3] | log2 fold change of degron read counts (compound: thalidomide) |
| --- | --- | --- | --- | --- |
| FICEVCGADFTQKGNLLRHIKL [46F_47I_49E_50V_52G_53A_54D_55F_67L_, Q9UKT9] | -2.24 | -0.906 | -0.571 | 0.184 |
| FTCDVCGAMFTQKGNLLRHIKL [46F_47T_49D_50V_52G_53A_54M_55F_67L_, Q9UKT9] | -1.4 | -0.892 | -0.371 | -0.84 |
| LSCNQCGFVCTQKGNLLRHIKL [46L_47S_49N_50Q_52G_53F_54V_55C_67L_, Q9UKT9] | -2.24 | -2.61 | -2 | -2.24 |
| FGCPVCGACFTQKGNLLRHIKL [46F_47G_49P_50V_52G_53A_54C_55F_67L_, Q9UKT9] | 3.88 | 3.16 | 2.81 | 1.1 |
| FRCPVCGACFTQKGNLLRHIKL [46F_47R_49P_50V_52G_53A_54C_55F_67L_, Q9UKT9] | -0.619 | 0.101 | 1.52 | 0.981 |
| FACPVCGACFTQKGNLLRHIKL [46F_47A_49P_50V_52G_53A_54C_55F_67L_, Q9UKT9] | 3.39 | 1.64 | 1.85 | 0.646 |
| FVCPVCGACFTQKGNLLRHIKL [46F_47V_49P_50V_52G_53A_54C_55F_67L_, Q9UKT9] | -0.46 | 1.87 | 2.08 | 2.53 |
| FSCPVCGACFTQKGNLLRHIKL [46F_47S_49P_50V_52G_53A_54C_55F_67L_, Q9UKT9] | 2.64 | 1.8 | 2.73 | 1.07 |
| FMCPVCGACFTQKGNLLRHIKL [46F_47M_49P_50V_52G_53A_54C_55F_67L_, Q9UKT9] | -0.624 | 0.321 | 2.31 | 0.962 |
| FCCPVCGACFTQKGNLLRHIKL [46F_47C_49P_50V_52G_53A_54C_55F_67L_, Q9UKT9] | 2.37 | 1.98 | 2.99 | 2.06 |
| FWCDVCGACFTQKGNLLRHIKL [46F_47W_49D_50V_52G_53A_54C_55F_67L_, Q9UKT9] | 2.78 | 3.47 | 1.12 | -0.931 |
| FFCPVCGACFTQKGNLLRHIKL [46F_47F_49P_50V_52G_53A_54C_55F_67L_, Q9UKT9] | 3 | 3.34 | 2.16 | 1.3 |
| FVCDVCGACFTQKGNLLRHIKL [46F_47V_49D_50V_52G_53A_54C_55F_67L_, Q9UKT9] | -1.45 | -0.0454 | 0.676 | 0.186 |
| FDCPVCGACFTQKGNLLRHIKL [46F_47D_49P_50V_52G_53A_54C_55F_67L_, Q9UKT9] | 1.39 | -0.358 | 1.46 | 1.34 |
| FHCDVCGACFTQKGNLLRHIKL [46F_47H_49D_50V_52G_53A_54C_55F_67L_, Q9UKT9] | 0.383 | 0.3 | -1.01 | -2.43 |
| FFCDQCGAEFTQKGNLLRHIKL [46F_47F_49D_50Q_52G_53A_54E_55F_67L_, Q9UKT9] | -0.653 | -1.5 | -2.48 | -2.75 |
| FACPVCGAFFTQKGNLLRHIKL [46F_47A_49P_50V_52G_53A_54F_55F_67L_, Q9UKT9] | 1.92 | -0.0365 | 0.632 | -0.719 |
| FECPICGHEFTQKGNLLRHIKL [46F_47E_49P_50I_52G_53H_54E_55F_67L_, Q9UKT9] | -3.46 | -3.29 | -1.58 | -1.82 |
| FLCEICGRRFTQKGNLLRHIKL [46F_47L_49E_50I_52G_53R_54R_55F_67L_, Q9UKT9] | -1.65 | -2.28 | -1.89 | -0.0712 |
| FLCNVCGASFTQKGNLLRHIKL [46F_47L_49N_50V_52G_53A_54S_55F_67L_, Q9UKT9] | -1.47 | -1.87 | -0.611 | -0.827 |
| FFCPICGHEFTQKGNLLRHIKL [46F_47F_49P_50I_52G_53H_54E_55F_67L_, Q9UKT9] | -1.46 | -1.37 | -1.31 | -1.41 |
| FMCNVCGAMFTQKGNLLRHIKL [46F_47M_49N_50V_52G_53A_54M_55F_67L_, Q9UKT9] | -2.09 | -2.13 | 0.122 | -1.26 |
| FTCNVCGALFTQKGNLLRHIKL [46F_47T_49N_50V_52G_53A_54L_55F_67L_, Q9UKT9] | -2.25 | -1.98 | -0.325 | -1.1 |
| FKCDICGAGFTQKGNLLRHIKL [46F_47K_49D_50I_52G_53A_54G_55F_67L_, Q9UKT9] | 0.734 | -1.83 | -2.3 | -1.43 |
| FLCNICGAAFTQKGNLLRHIKL [46F_47L_49N_50I_52G_53A_54A_55F_67L_, Q9UKT9] | -0.363 | -1.33 | 0.248 | 0.231 |
| FRCPICGRMFTQKGNLLRHIKL [46F_47R_49P_50I_52G_53R_54M_55F_67L_, Q9UKT9] | -1.98 | -1.28 | -0.201 | 0.319 |
| FHCNQCGHNFTQKGNLLRHIKL [46F_47H_49N_50Q_52G_53H_54N_55F_67L_, Q9UKT9] | -2.43 | -3.18 | -2.46 | -2.52 |
| FVCNICGAYFTQKGNLLRHIKL [46F_47V_49N_50I_52G_53A_54Y_55F_67L_, Q9UKT9] | -0.917 | -0.227 | 1.05 | 1.24 |

Source: the supplement of paper PMC12645437, “Orthogonal IMiD-Degron Pairs Induce Selective Protein Degradation in Cells” (ACS Chemical Biology, 2025)
